Among the test systems are HCT-15 colon; HT29 colon; SNB-75 CNS; SNB-19 CNS; U251 CNS; PC-3 prostate; SK-MEL-5 melanoma; UACC-62 melanoma; LOX IMVI melanoma; SK-MEL-28 melanoma; SK-MEL-2 melanoma; EKVX NSCLC; UO-31 renal; TK-10 renal; ACHN renal; CAKI-1 renal; A498 renal; CCRF-CEM leukemia; MOLT-4 leukemia; SN12C renal.
Common to all, as to assay: NCI-60 one-dose screen, 48 h (100 = growth as untreated, 0 = no growth, -100 = all killed)
Settings in all cases: 10 µM

Molecules are shown by their SMILES. About 83,000 compounds went through this panel and 20% of them were active in at least one assay; those are over-represented in the sample as a whole.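 Results are percent growth after 48 hours of single-concentration exposure. 100 means growth as in untreated cells, lower positive values show inhibition; negative values down to -100 show cell death.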 Values without a mark were called inactive. The source made the active and inactive calls. The calls were made as follows: active = growth percent below 10; inactive = the rest.

For `COc1ccc(N(C)c2cc(C#N)nc3ccccc23)cc1/C=C/C(=O)NO`, the growth is -59.4% (active) in the test with HCT-15 colon; -19.5% (active) in the test with HT29 colon; -24.6% (active) in the test with SNB-75 CNS; -44.5% (active) in the test with SNB-19 CNS; -51% (active) in the test on U251 CNS; -9.99% (active) in the test with PC-3 prostate. Besides, the growth is -67.5% (active) in the test with SK-MEL-5 melanoma; -72.2% (active) in the test on UACC-62 melanoma; -97.6% (active) in the test on LOX IMVI melanoma; -73.8% (active) with SK-MEL-28 melanoma; -80% (active) in the test with SK-MEL-2 melanoma; -54.6% (active) with EKVX NSCLC. Also, the growth in the test with UO-31 renal was -55.3% (active); with TK-10 renal, 23.7%; in the test on ACHN renal, -22.2% (active); in the test on CAKI-1 renal, -19.2% (active); with A498 renal, 16.2%; in the test on CCRF-CEM leukemia, 9.09% (active). Besides, the growth in the test with MOLT-4 leukemia is -3.71% (active).

As to `CCCCCCCCCCCCCCCCCCCC(=O)NCCc1c[nH]c2ccc(OC(=O)CCCC(=O)OCCOOCCOOCCOOCCOOCCOOCCOOCCOOCCOOCCOOCCOOCCOOCCOC)cc12`, the growth with HCT-15 colon is 56%; in the test on HT29 colon, 63.4%; in the test on SNB-75 CNS, 110%; in the test on SNB-19 CNS it was 69.1%; in the test on U251 CNS, -31.3% (active); with PC-3 prostate it was 22%. Further, the growth is 99.6% in the test with SK-MEL-5 melanoma; 67.1% in the test with UACC-62 melanoma; 27.2% in the test on LOX IMVI melanoma; 88% in the test on SK-MEL-28 melanoma; 78.1% with SK-MEL-2 melanoma; 83.1% in the test with EKVX NSCLC. Moreover, the growth with UO-31 renal is 45.4%; in the test with TK-10 renal it was 120%; in the test on ACHN renal, 59.9%; with CAKI-1 renal it was 73.7%; in the test with A498 renal it was 116%; with MOLT-4 leukemia, -4.66% (active).

`Cc1ccc([N+](=O)[O-])c(C(=O)Nc2ccc(-c3ccc4c(c3)NC(=O)/C4=C\c3ccc[nH]3)cc2)c1`: the growth in the test with HCT-15 colon is -17.3% (active); in the test with HT29 colon, 46.5%; in the test with SNB-75 CNS, 42.7%; with SNB-19 CNS it was 30.6%; in the test with U251 CNS, 6.92% (active); in the test on PC-3 prostate, 21.3%. Besides, the growth is 101% in the test on SK-MEL-5 melanoma; 39.5% in the test with UACC-62 melanoma; 21.9% in the test on LOX IMVI melanoma; 94.8% with SK-MEL-28 melanoma; 75.5% with SK-MEL-2 melanoma; 25.7% in the test on EKVX NSCLC. The growth is 76.6% in the test on UO-31 renal; 105% with TK-10 renal; 66.4% in the test on ACHN renal; 69.4% in the test on CAKI-1 renal; 134% with A498 renal; 22.1% with CCRF-CEM leukemia. In addition, the growth with MOLT-4 leukemia is 14.1%.

As for `O=C(Cc1ccc2c(c1)CN(C1CCC(=O)NC1=O)C2=O)NCc1cccc2ccccc12` (stereo unspecified), the growth in the test on HCT-15 colon was -30.1% (active); in the test with HT29 colon it was 3.65% (active); in the test with SNB-75 CNS, -33.1% (active); with SNB-19 CNS, -11.9% (active); with U251 CNS, 17.2%; with PC-3 prostate it was 6.97% (active). The growth was -93.8% (active) with SK-MEL-5 melanoma; 4.05% (active) in the test with UACC-62 melanoma; -48.3% (active) with LOX IMVI melanoma; -10.6% (active) with SK-MEL-28 melanoma; -45.7% (active) in the test with SK-MEL-2 melanoma; 1.9% (active) with EKVX NSCLC. Moreover, the growth with UO-31 renal is -33.8% (active); in the test on TK-10 renal, 18%; in the test on ACHN renal it was -19% (active); with CAKI-1 renal it was 7.68% (active); with A498 renal, -13.2% (active); with CCRF-CEM leukemia, 9.65% (active). In the test on MOLT-4 leukemia, the growth is -15.2% (active).

For the molecule `Cc1cccc(NC(=O)CSc2nc3ccc(F)cc3c(=O)n2-c2ccc(Cl)cc2)c1C`, the growth in the test with HCT-15 colon is 70.5%; with HT29 colon it was 76.3%; in the test with SNB-75 CNS, -20.7% (active); with SNB-19 CNS, 7.05% (active); in the test on U251 CNS it was 48.8%; in the test on PC-3 prostate, 68.9%. In addition, the growth with SK-MEL-5 melanoma is 88.2%; with UACC-62 melanoma, 80.8%; with SK-MEL-28 melanoma it was 74.3%; with SK-MEL-2 melanoma it was 73.1%; in the test with EKVX NSCLC, 75%; with SN12C renal, 64.1%. For the same molecule, the growth was 39.6% with UO-31 renal; 108% with TK-10 renal; 37.8% in the test on ACHN renal; -21.6% (active) in the test on CAKI-1 renal; 108% with A498 renal; 94.4% with CCRF-CEM leukemia. In addition, the growth in the test on MOLT-4 leukemia was 81.3%.

On to `Cc1ccc(-c2nc(Nc3ccc(S(N)(=O)=O)cc3)c3ccccc3n2)cc1`, for which the growth in the test on HCT-15 colon was 1.3% (active); with HT29 colon, 14.6%; in the test with SNB-75 CNS, 87.6%; in the test on SNB-19 CNS it was 60.6%; in the test on U251 CNS, 49.7%; with PC-3 prostate, 39.5%. For the same molecule, the growth in the test on SK-MEL-5 melanoma is 74.4%; in the test with UACC-62 melanoma, 78.5%; in the test with LOX IMVI melanoma, -71.5% (active); in the test on SK-MEL-28 melanoma it was 75.8%; in the test with SK-MEL-2 melanoma it was 99.9%; with EKVX NSCLC, 65.9%. Besides, the growth with UO-31 renal was 54.5%; in the test with TK-10 renal, 104%; with ACHN renal, 42.8%; in the test with CAKI-1 renal, 36.5%; with A498 renal, 61.3%; with CCRF-CEM leukemia it was 25.7%. The growth with MOLT-4 leukemia is 11.2%.

Turning to `COc1ccc2[nH]c(=O)c(CSc3nccc(-c4ccc(Cl)cc4)n3)cc2c1`, the growth is 36.3% in the test with HCT-15 colon; 33.9% in the test with HT29 colon; -11.5% (active) with SNB-75 CNS; 40.5% in the test on SNB-19 CNS; 13% with U251 CNS; 29.3% in the test on PC-3 prostate. For the same molecule, the growth in the test with SK-MEL-5 melanoma was 44.8%; with UACC-62 melanoma, 37.9%; in the test on LOX IMVI melanoma, 27.9%; in the test with SK-MEL-28 melanoma, 45.3%; in the test on SK-MEL-2 melanoma, 42.9%; with EKVX NSCLC, 7.4% (active). Besides, the growth in the test with UO-31 renal was 7.11% (active); with TK-10 renal it was 19.6%; with ACHN renal, -46.2% (active); in the test on CAKI-1 renal, -75.9% (active); in the test with A498 renal it was 45.5%; in the test with CCRF-CEM leukemia, 32.6%. For the same molecule, the growth in the test with MOLT-4 leukemia is 22%.

`COc1cc2oc(-c3cccc(C(=O)Nc4ccc(Cl)cc4)c3)cc(=O)c2c(OCCNC(=O)CNC(=O)OC(C)(C)C)c1OC`: the growth was 40.9% in the test on HCT-15 colon; 63.2% in the test with HT29 colon; 74.9% with SNB-75 CNS; 78.9% in the test on SNB-19 CNS; 74.8% in the test on U251 CNS; 57.2% in the test on PC-3 prostate. Further, the growth in the test with SK-MEL-5 melanoma was 31.2%; in the test with UACC-62 melanoma, 81%; in the test on SK-MEL-28 melanoma it was 69.4%; in the test on SK-MEL-2 melanoma, 78.4%; with EKVX NSCLC, 64.7%; with SN12C renal it was 53.5%. In addition, the growth was 49.7% in the test on UO-31 renal; 83.9% with TK-10 renal; 61.3% in the test with ACHN renal; 34.2% with CAKI-1 renal; 118% in the test with A498 renal; 49.4% in the test on CCRF-CEM leukemia. Also, the growth in the test on MOLT-4 leukemia was 41.1%.

Source of the values: PubChem BioAssay (NCI).
